# Data from the OligoGym collection.
# Target: PCTP
# Test: pooled miR-30 sensor sort-seq; sequence = guide strand
# Details: shRNA
# Further: reference of the scale not given here.
row,Sequence,sensor-assay potency score (higher = more potent)
1,TTCTTTAACATACTGGTCCCAT,-0.412
2,TACATTTCTAAATATTCTGGGA,-0.38
3,TTGAACTGTAGAAGAAGGCAGC,-0.297
4,TTCATTATAGAACACACTTTTC,-1.43
5,TTCTTGTTCATAGAGTTCTTTA,-0.702
6,TTTGCTAGCTGCCACAGCCATC,-1.46
7,TTGCACAATGGAATGATCGTGT,0.345
8,TAGAACACACTTTTCTTCCCAG,0.135
9,TAACATACTGGTCCCATTGTTT,-0.841
10,TTATAGAACACACTTTTCTTCC,-0.218
11,TAGAGTTCTTTAACATACTGGT,0.218
12,AAGTCCAGTCTTCTTGTCCAGC,-1.17

# Target: PC
# Test: as above
# Details: shRNA
row,Sequence,sensor-assay potency score (higher = more potent)
1,TTCTCGTCGATGAACTGGGTGT,-0.428
2,TCTCGCAGCAGGATGTCTCTGA,0.144
3,TTCTTGACCTCCTTGAACTTGG,-0.463
4,TTCATCTGCTTTCTGCCGGTGC,-0.101
5,TTGACCTCCTTGAACTTGGAGC,-0.629
6,TTGATGTCTATCACCTTCCCAG,-0.547
7,TTGGTCACATGAACCTTGCGGA,0.159
8,TTGTTGAGCACATTCTGCAGGA,0.211
9,TTGAAGACCACGTTGTCTGGGT,0.437
10,TACTGCAGTGAGTACTTGGTGC,-0.271
11,TTGAGGGAGTCAAACACACGGA,0.00371
12,TAGTACTGCAGTGAGTACTTGG,-0.46

# Target: PDE12
# Test: as above
# Details: shRNA
row,Sequence,sensor-assay potency score (higher = more potent)
1,TAGTACATAAGCATGATTCATT,-0.285
2,TAACTTAAGTCTCTCACCCTTA,-0.0358
3,TTCACCACAAGCACTTTTCAGC,-0.0283
4,TATCCTTTTAGAAGAGTCCTTT,0.141
5,TTGAGGTAGAGGTAGACCCTAA,-0.795
6,TTGAAGTTTACATATAAGCTTT,-0.258
7,TGAAATTGTAGTAAATCGCTAA,0.612
8,TAAATCGCTAACTAAATTGAGG,-0.622
9,TTGTAGTAAATCGCTAACTAAA,-1.21
10,TAACTTCTTCATGACTAGGTAA,-0.476
11,TTCTTTGTGAAGTGGGTCGGAC,-0.551
12,AAATGTAATCTAGACATCCATG,-1.09

# Target: PDE1C
# Test: as above
# Details: shRNA
row,Sequence,sensor-assay potency score (higher = more potent)
1,TAGAGTGATCCTTCTTGTCTGT,0.0178
2,TTGAGTAAAAATCTCACGTTGT,0.531
3,TTTGAGTAAAAATCTCACGTTG,-0.294
